The text below walks through data of PubChem BioAssay.

Assay [1] can be described thus: small molecules captured by biotinylated probe aFSTL3 – biochemical, small-molecule microarray, fluorescence 635/667, stem cell growth factor project, primary screen (AID 1064).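 Also: measures binding of the biotinylated anti-FSTL3 antibody to printed compounds.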 To be noted: higher = more signal.
Assay [2] in a line: binders from COS7 lysate, DM2A8 probe, primary screen, torsin A project, cell lysate, small-molecule microarray, fluorescence 635/667 (AID 1065). To be noted: higher = more signal, COS7 lysate expressing mutant human TOR1A.
A short description of assay [3]: small molecules captured by biotinylated probe aFGF2 – biochemical, small-molecule microarray, fluorescence 635/667, stem cell growth factor project, primary screen (AID 1067).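 Also: measures binding of biotinylated aFGF2 protein to printed compounds on slides; z-score merges feature fluorescence and signal-to-noise across triplicate slides.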 To be noted: higher = more signal.
The nature of assay [4]: small molecules captured by biotinylated probe aFGF10 – biochemical, small-molecule microarray, fluorescence 635/667, stem cell growth factor project, primary screen (AID 1071).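 Also: score merges 667 nm spot intensity and signal to noise from triplicate slides.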 To be noted: higher = more signal.
The target of assay [5] is Neurogenic locus notch homolog protein 2 (Homo sapiens) (UniProt Q04721). Description: small molecules binding Notch2 protein – biochemical, small-molecule microarray, 635 nm fluorescence, stem cell growth factors, primary screen (AID 1073). To be noted: higher = more signal.
Assay [6] has as its target Pro-neuregulin-1, membrane-bound isoform (Homo sapiens) (UniProt Q02297). Description: small molecules binding neuregulin-1 protein – biochemical, small-molecule microarray, fluorescence 635/667, psychiatric disease protein project, primary screen (AID 1075).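 Also: score combines 667 nm spot fluorescence with signal to noise.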 To be noted: NRG1 binding, 635 nm fluorescence, higher = more signal.
The test system of assay [7] is Neuregulin-1 EGF-like domain. The assay can be described thus: small molecules binding NRG1 EGF domain – biochemical, small-molecule microarray, 635 nm fluorescence, primary screen (AID 1081).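 Also: binding of the protein to compounds printed on small-molecule microarray slides.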 To be noted: higher = more signal.
Assay [8] can be described thus: FRG1 expression reporter modulators in myotubes – cell-based, C2C12 myotubes, firefly/Renilla luciferase, luminescence, FRG1 inhibition for FSHD, primary screen (AID 1084). To be noted: FRG1 promoter luciferase, higher = more signal, called active from +8 up or from −8 down.
Assay [9] in a line: small molecules captured by biotinylated probe aFST – biochemical, small-molecule microarray, fluorescence 635/667, stem cell growth factor project, primary screen (AID 1086).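 Also: score merges 667 nm fluorescence with signal-to-noise of each printed compound spot.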 To be noted: higher = more signal.
Assay [10] is described as follows: binders of probe aHhip on microarray, primary screen, stem cell growth factor project, biochemical, small-molecule microarray, fluorescence 635/667 (AID 1087).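 Also: score merges spot fluorescence at 667nm with spot signal to noise ratio.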 To be noted: higher = more signal.
For assay [11], the system named is PRMT1 (protein arginine N-methyltransferase 1). Description: small molecules binding arginine methyltransferase PRMT1 – biochemical, small-molecule microarray, 635 nm fluorescence, primary screen (AID 1088).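 Also: binding of Prmt1 protein to compounds spotted on small-molecule microarray slides.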 To be noted: higher = more signal.
A short description of assay [12]: growth effects on S. cerevisiae YJM789 – YJM789 clinical isolate, OD600, 24 h, basal, primary screen (AID 1089).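 Also: growth of clinical yeast isolate S. cerevisiae YJM 789 seeded 1000 cells per well; test concentration not given here.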 To be noted: higher = more signal, called active from +8 up or from −8 down.
Assay [13] in a line: S. pombe growth modifiers, basal conditions – strain 972, OD600, 24 h, no modulator, primary screen (AID 1090).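 Also: basal condition with compound alone and no growth modifier present; test concentration not given here.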 To be noted: S. pombe 972 growth, higher = more signal, called active from +8 up or from −8 down.
Assay [14] can be described thus: budding yeast growth modifiers under rapamycin – strain BY4716, OD600, 96 h, primary screen (AID 1091). Also: test concentration not given here. To be noted: S. cerevisiae BY4716 + rapamycin, higher = more signal, called active from +8 up or from −8 down.
The target in assay [15] is Torsin-1A-interacting protein 2 (Homo sapiens) (UniProt Q8NFQ8). The assay can be described thus: small molecules binding lysate-expressed LULL1 – cell lysate, human LULL1 lysate, 635/667 nm fluorescence, primary screen (AID 1092).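 Also: probe is lysate of COS7 cells overexpressing human LULL1; score merges per-feature 667 nm fluorescence with signal-to-noise.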 To be noted: small-molecule microarray, hLULL1 lysate binding, 635 nm fluorescence; higher = more signal.
Assay [16] can be described thus: optical density change of DRC41 E. coli – strain DRC41, OD650, 24 h, E. coli filamentation project, primary screen (AID 1093).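 Also: MC1000 strain lacking acrAB efflux and sulA so SOS filamentation is blocked; test concentration not given here.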 To be noted: E. coli DRC41 growth, higher = more signal, called active from +8 up or from −8 down.
The nature of assay [17]: probe aLefty2 binding to arrayed compounds – biochemical, biotinylated probe, 635/667 nm fluorescence, primary screen (AID 1094).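 Also: score merges spot fluorescence near 667 nm with spot signal-to-noise ratio.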 To be noted: small-molecule microarray, higher = more signal.
For assay [18], the system named is Noggin (protein binding on small-molecule microarray). The assay can be described thus: small molecules binding Noggin protein – biochemical, 635/667 nm fluorescence, primary screen (AID 1095).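 Also: score merges 667 nm feature fluorescence with signal to noise over triplicate slides.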 To be noted: 635 nm fluorescence, higher = more signal.
For assay [19], the target named is Neurogenic locus notch homolog protein 3 (Homo sapiens) (UniProt Q9UM47). The assay can be described thus: small molecules binding NOTCH3 protein – biochemical, 635/667 nm fluorescence, primary screen (AID 1096). To be noted: small-molecule microarray, 635 nm fluorescence, higher = more signal.
Assay [20] is described as follows: probe aEGFR binding to arrayed compounds – biochemical, biotinylated probe, 635/667 nm fluorescence, primary screen (AID 1097).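 Also: probe is a biotinylated anti-EGFR antibody binding compounds printed on slides; score combines fluorescence near 667 nm and signal to noise of each spot.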 To be noted: small-molecule microarray, higher = more signal.

Active and inactive are the calls of the source.

Sequence of Torsin-1A-interacting protein 2 (Homo sapiens) (Q8NFQ8 whole entry, looked up): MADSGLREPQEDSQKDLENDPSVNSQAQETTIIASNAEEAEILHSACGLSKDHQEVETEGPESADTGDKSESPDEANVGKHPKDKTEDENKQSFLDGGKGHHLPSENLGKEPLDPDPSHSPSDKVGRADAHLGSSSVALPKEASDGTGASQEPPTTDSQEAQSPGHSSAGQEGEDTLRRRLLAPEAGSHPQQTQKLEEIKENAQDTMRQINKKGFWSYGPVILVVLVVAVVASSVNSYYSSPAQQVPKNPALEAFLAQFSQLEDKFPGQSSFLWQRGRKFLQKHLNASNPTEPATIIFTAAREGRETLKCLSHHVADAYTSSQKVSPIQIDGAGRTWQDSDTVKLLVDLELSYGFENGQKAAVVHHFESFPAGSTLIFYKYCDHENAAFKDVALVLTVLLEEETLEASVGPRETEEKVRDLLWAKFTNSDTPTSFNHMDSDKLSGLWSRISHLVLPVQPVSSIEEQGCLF
Sequence of Neurogenic locus notch homolog protein 3 (Homo sapiens) (Q9UM47 whole entry, looked up): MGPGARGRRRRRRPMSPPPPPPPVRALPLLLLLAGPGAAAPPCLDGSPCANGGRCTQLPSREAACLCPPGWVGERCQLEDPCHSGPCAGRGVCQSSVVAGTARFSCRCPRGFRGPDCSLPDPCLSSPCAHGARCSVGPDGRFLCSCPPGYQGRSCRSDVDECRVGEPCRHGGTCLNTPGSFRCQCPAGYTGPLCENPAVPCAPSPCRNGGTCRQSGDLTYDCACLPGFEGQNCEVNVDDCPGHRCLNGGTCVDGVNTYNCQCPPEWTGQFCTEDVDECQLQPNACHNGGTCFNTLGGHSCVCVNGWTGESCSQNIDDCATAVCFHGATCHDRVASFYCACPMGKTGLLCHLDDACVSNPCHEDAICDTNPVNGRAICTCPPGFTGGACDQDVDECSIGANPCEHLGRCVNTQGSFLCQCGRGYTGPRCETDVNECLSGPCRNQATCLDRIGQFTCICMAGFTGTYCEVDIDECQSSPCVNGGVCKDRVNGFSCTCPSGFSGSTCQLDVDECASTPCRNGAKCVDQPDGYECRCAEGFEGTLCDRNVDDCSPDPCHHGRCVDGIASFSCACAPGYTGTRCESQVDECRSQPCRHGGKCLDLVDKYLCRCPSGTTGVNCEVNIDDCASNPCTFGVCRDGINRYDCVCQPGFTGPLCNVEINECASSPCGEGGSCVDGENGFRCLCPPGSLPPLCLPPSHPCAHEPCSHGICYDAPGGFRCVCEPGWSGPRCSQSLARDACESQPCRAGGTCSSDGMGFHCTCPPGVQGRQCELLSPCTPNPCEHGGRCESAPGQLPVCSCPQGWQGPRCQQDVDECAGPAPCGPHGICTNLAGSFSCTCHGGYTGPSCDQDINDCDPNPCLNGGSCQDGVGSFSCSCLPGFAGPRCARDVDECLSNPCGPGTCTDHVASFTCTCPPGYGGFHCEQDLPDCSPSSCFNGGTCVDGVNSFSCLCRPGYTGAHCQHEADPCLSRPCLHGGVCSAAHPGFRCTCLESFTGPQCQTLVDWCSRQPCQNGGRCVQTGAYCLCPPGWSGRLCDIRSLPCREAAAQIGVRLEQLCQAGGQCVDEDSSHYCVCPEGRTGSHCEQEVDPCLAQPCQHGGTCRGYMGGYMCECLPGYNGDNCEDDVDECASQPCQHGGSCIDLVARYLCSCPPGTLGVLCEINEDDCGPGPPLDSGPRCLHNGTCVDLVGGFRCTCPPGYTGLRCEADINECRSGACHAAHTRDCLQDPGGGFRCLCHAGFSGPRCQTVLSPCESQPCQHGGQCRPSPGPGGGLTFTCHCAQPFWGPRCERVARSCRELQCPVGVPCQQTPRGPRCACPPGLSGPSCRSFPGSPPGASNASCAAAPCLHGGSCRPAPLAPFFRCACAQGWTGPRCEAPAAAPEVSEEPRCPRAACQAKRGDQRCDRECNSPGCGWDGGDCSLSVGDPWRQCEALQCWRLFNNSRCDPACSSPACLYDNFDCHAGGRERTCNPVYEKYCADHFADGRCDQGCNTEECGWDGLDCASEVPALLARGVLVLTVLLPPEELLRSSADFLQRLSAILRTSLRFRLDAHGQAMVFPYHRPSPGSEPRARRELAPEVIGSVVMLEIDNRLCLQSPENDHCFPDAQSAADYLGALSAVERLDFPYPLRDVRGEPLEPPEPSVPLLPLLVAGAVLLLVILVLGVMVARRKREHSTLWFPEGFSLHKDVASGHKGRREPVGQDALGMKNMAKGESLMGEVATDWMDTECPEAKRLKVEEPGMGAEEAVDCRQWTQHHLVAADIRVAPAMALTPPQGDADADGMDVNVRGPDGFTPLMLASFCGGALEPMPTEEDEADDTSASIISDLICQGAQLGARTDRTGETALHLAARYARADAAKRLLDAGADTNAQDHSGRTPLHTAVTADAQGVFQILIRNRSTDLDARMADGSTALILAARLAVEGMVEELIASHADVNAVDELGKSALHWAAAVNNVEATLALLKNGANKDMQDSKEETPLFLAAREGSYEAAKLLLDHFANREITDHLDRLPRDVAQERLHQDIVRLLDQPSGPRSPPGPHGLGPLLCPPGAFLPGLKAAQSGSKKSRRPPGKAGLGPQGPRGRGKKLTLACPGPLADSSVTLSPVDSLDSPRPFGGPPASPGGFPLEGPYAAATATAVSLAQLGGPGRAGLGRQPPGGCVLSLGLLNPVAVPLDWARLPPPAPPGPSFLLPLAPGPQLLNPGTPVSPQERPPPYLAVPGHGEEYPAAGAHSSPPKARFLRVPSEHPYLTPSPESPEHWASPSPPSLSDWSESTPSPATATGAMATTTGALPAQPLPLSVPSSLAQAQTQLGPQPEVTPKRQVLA
Sequence of Pro-neuregulin-1, membrane-bound isoform (Homo sapiens) (Q02297 whole entry, looked up, the tested form may be a part, canonical isoform): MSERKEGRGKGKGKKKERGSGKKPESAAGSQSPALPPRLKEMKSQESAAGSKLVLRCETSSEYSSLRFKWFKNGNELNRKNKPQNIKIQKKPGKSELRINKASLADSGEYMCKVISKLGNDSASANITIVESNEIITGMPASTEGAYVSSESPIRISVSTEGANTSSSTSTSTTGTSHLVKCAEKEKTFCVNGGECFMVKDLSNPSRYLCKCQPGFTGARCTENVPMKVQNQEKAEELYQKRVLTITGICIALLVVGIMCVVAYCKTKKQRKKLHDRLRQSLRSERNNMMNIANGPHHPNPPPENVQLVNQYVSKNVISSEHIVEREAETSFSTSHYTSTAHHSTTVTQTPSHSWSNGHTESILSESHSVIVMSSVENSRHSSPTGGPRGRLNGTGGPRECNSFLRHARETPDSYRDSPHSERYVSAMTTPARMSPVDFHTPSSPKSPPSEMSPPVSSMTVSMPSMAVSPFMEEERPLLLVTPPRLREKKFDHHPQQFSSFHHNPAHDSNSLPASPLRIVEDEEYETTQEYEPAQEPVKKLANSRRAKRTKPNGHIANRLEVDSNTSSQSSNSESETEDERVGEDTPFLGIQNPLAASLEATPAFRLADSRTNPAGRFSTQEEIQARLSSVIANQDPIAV

As for `[N-]=[N+]=NCc1ccccc1[C@@H]1OC(c2ccc(OCCCO)cc2)=N[C@]1(Cc1ccccc1N=[N+]=[N-])C(=O)N1CCOCC1`, the composite z-score in assay [1] was determined as 0.36; in assay [2], 0.485; in assay [3], 0.321; in assay [4], 0.636; in [5] it was 1.66; in [6], 1.77. In addition, the composite z-score in [7] is 1.1; in [9], 1.08; in assay [10] it was -0.0994; in assay [11], 1.55; in assay [15], 3.25; in assay [17], 0.295. The composite z-score in [18] is 1.04; in assay [19], 1.04; in assay [20], 0.246. Moreover, the z-score in [8] is -0.825 (inactive); in assay [12] it was -1.29 (inactive); in assay [13], -1.59 (inactive); in [14], 4.14 (inactive); in assay [16] it was -0.667 (inactive).

As for `CC1CC/C=C\[C@H]2OC34C=CCN(C(C)(C)C)C(=O)[C@H]3N(CCCCCCO)C(=O)[C@@H]4C2C(=O)O1` (stereo not given in full), the composite z-score is 0.237 in [1]; -0.153 in assay [2]; -0.149 in [3]; 0.0097 in [4]; -0.945 in [5]; 0.866 in assay [6]. Also, the composite z-score in assay [7] is 1.13; in assay [9] it was -0.222; in assay [10] it was -0.0994; in [11], -0.005; in [15], 1.4; in assay [17], -0.183. The composite z-score in assay [18] was -0.597; in assay [19] it was 0.0452; in [20], -0.371. Besides, the z-score was -1.09 (inactive) in [8]; -0.242 (inactive) in assay [12]; -0.357 (inactive) in assay [13]; -0.19 (inactive) in assay [14]; -0.31 (inactive) in assay [16].

Consider `COc1cc2c(cc1O)C(C1CC1)N(Cc1cc3c(cc1Br)OCO3)CC2` (stereo not given), for which the composite z-score was 0.423 in [1]; 0.97 in [2]; -0.119 in assay [3]; -0.974 in assay [4]; -0.695 in assay [5]; 0.502 in assay [6]. For the same compound, the composite z-score in assay [7] was 1.02; in [9], -0.734; in [10], -0.394; in assay [11], -0.221; in assay [15], 1.61; in assay [17], -0.209. Besides, the composite z-score was -0.774 in assay [18], -0.346 in assay [19] and -0.363 in [20]. Also, the z-score in [8] is 1.21 (inactive); in assay [12], 0.19 (inactive); in assay [13], -3.12 (inactive); in [14], -0.24 (inactive); in assay [16], -1.91 (inactive).

`COCCOC(=O)N1C(=O)[C@@]2(c3cc(C#CCCO)ccc31)[C@H](C(=O)Nc1nc3ccccc3s1)[C@H]1C(=O)O[C@H](c3ccccc3)[C@H](c3ccccc3)N1[C@@H]2c1ccc(OCCO)cc1`: the composite z-score in assay [1] is -0.221; in assay [2] it was 0.787; in [3], -0.0824; in [4], 0.871; in [5], 1.19; in assay [6], 0.991. The composite z-score in assay [7] was 1.07; in assay [9] it was 0.464; in [10], 0.0176; in [11] it was 1.54; in assay [15], 1.89; in [17], 0.0444. The composite z-score in [18] stood at 0.874; in assay [19], 1.1; in assay [20], 0.0848. Further, the z-score was 1.2 (inactive) in assay [8]; 1.58 (inactive) in [12]; 1.09 (inactive) in assay [13]; 2.02 (inactive) in assay [14]; 0.176 (inactive) in assay [16].

Consider `O=C1c2ccccc2[C@@]2(Cc3ccccc3N(CC(F)(F)F)C2=O)[C@H](c2ccc(CO)cc2)N1Cc1ccccc1Cl`, for which the composite z-score in assay [1] was -0.351; in assay [2], -0.112; in assay [3], -0.147; in [4], -0.0091; in assay [5] it was 0.0933; in [6], -0.0415. In addition, the composite z-score is 0.222 in [7]; -0.121 in [9]; -0.226 in assay [10]; 1.22 in [11]; -0.0577 in assay [15]; -0.159 in assay [17]. Further, the composite z-score in [18] is 0.476; in assay [19] it was -0.0169; in assay [20], -0.118. Also, the z-score in [8] was -0.163 (inactive); in [12], -0.146 (inactive); in assay [13] it was -0.172 (inactive); in [14], -1.62 (inactive); in assay [16], 0.0194 (inactive).
